According to PubChem BioAssay (NCATS):
Records with an inconclusive call do not appear. Calls of active or inactive are those of the source. Calls follow the shape of the dose curve; as a rule, active = well fitted curve in the direction sought with a large enough effect; inconclusive = small, poorly fitted or top-dose-only effect, or another doubt; inactive = no such curve, though single readings can be large; an effect the other way counts as inactive or inconclusive.

Legend:
[1] = target: Cytochrome P450 3A4 (Homo sapiens) (UniProt P08684); assay: qHTS Assay for Inhibitors and Substrates of Cytochrome P450 3A4 (AID 884); also: series mostly up to about 57 µM; nearly all actives have a fitted effect of over 50% in size
Method in brief: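 Luminescent readout of luciferin produced by CYP3A4 (20 nM) dealkylation of Luciferin-PPXE, 25 uM (its KM). NADPH-driven reaction ran 60 min at RT after 10 min compound preincubation; data scaled to 57 uM ketoconazole as 100% inhibition.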

[2] = Confirmation and Secondary Assay for Modulators of Hemoglobin Beta Chain Splicing at IVS2 654 locus (AID 910);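 also: HeLa cells stably carrying EGFP split by mutant beta-globin IVS2-654 intron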
Method in brief: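 HeLa cells stably expressing EGFP interrupted by β-globin IVS2-654 intron, seeded overnight in Opti-MEM/2% FCS, then treated 2 days at 37 °C. Restored splicing read as total peak GFP intensity per well by laser scanning cytometry (488 nm excitation, 500–520 nm emission); 500 nM antisense PNA as control.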

[3] = Confirmation and Secondary Assay for Modulators of Hemoglobin Beta Chain Splicing at IVS2 705 locus (AID 930);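 also: HeLa cells stably expressing the EGFP-705 splicing reporter; GFP fluorescence per well restored by corrected splicing of the IVS2-705 intron in EGFP; series mostly up to about 46 µM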
Method in brief: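 Splice-correction reporter: EGFP cDNA split by beta-globin intron 2 bearing the 705 mutation, stably in HeLa. Compound incubation 2 days, 37C; fluorescent objects 5-250 µm summed per well.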

[4] = target: Ubiquitin carboxyl-terminal hydrolase 1 (Homo sapiens) (UniProt O94782); assay: Inhibitors of USP1/UAF1: Pilot qHTS (AID 504865);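 also: rhodamine fluorescence freed from ubiquitin-rhodamine substrate followed over time; top concentration of the series differs between compounds; nearly all actives have a fitted effect of over 35% in size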
Method in brief: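 Enzyme-free wells gave the negative control, while test wells held 1nM USP1/UAF1 preincubated with compound for 15 min at room temperature. Ub-Rho at 150nM final started the reaction, and fluorescence at 480/540 nm was recorded kinetically.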

Measured: Potency

Sequence of Cytochrome P450 3A4 (Homo sapiens) (P08684 whole entry, looked up): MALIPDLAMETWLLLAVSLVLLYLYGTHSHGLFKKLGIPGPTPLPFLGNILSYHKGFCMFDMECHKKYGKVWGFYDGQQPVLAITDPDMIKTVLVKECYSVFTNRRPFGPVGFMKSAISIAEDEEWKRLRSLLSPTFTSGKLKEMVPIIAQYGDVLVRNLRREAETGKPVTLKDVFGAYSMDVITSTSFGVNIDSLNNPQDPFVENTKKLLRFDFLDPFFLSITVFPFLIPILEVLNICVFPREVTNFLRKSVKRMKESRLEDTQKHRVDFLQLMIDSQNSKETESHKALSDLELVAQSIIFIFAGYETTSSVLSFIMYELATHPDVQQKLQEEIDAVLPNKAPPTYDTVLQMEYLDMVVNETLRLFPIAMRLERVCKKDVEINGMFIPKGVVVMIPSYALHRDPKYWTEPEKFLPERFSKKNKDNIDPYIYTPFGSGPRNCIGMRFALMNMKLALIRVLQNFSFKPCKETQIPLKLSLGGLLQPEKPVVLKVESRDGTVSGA
Sequence of Ubiquitin carboxyl-terminal hydrolase 1 (Homo sapiens) (O94782 whole entry, looked up): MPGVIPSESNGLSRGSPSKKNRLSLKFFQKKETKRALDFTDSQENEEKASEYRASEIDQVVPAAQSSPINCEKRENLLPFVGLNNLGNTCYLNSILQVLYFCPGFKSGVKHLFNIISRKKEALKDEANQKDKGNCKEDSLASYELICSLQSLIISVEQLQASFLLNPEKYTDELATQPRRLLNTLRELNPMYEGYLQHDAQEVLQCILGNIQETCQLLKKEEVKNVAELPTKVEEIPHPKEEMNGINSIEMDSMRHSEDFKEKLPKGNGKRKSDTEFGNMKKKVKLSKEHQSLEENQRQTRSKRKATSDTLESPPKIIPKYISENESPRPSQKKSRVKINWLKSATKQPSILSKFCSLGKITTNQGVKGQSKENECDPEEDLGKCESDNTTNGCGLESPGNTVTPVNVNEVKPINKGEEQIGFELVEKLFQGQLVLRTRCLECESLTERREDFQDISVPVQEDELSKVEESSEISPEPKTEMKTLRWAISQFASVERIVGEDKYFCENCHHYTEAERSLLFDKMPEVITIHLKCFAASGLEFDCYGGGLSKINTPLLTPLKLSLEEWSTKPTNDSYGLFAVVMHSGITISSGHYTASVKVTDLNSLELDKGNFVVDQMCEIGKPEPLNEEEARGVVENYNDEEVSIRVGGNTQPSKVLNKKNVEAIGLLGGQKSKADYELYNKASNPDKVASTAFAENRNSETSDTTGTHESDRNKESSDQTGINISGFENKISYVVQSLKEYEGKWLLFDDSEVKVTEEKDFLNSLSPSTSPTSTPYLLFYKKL

CC(=O)OC1CCC2(C)C(=CC=C3C2CCC2(C)C3CCC2C(C)/C=C/C(C)C(C)C)C1(C)C (centres undefined)
inactive: [1] | [2] | [3] | [4]
